TMEM16A inh: blocks the mouse calcium-activated chloride channel TMEM16A; HEK293 TMEM16A/YFP iodide influx fluorescence, ionomycin; normalized B-score (activity score, 25-100; higher = stronger inhibition) at 10 µM; 310,000 tested, 1.2% active;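 active = ratio plate-corrected score three or more library SD toward inhibition, starting fluorescence score within five deviations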;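 also: score derived from kinetic fluorescence span divided by baseline fluorescence per well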
Target sequence (Q8BHY3 whole entry, looked up): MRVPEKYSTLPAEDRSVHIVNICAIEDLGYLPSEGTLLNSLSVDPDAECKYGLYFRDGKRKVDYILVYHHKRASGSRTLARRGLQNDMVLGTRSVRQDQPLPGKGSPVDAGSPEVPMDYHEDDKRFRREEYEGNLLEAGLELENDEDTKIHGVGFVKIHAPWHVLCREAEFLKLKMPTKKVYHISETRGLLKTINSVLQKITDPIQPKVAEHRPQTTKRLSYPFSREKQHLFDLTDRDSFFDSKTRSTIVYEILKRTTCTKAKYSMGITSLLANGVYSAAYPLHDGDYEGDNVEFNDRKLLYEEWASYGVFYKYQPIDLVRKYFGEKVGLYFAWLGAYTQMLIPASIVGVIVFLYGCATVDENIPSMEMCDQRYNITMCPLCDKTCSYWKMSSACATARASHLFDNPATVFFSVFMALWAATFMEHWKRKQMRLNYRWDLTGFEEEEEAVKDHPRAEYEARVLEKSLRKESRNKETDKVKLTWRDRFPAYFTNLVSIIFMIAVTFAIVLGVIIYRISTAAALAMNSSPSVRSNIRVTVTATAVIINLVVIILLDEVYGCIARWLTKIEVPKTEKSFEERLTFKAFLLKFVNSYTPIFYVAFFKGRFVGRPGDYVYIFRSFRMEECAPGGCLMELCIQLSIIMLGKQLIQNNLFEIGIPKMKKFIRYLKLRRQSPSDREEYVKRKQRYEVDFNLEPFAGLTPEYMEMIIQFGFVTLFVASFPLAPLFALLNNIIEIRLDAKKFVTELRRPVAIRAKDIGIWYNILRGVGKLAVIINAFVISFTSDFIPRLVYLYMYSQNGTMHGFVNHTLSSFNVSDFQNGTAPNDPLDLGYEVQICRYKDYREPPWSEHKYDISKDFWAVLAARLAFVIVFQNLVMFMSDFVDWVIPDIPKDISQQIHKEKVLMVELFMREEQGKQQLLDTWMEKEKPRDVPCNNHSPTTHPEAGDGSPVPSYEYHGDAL
MPTP inh: inhibitors of mitochondrial permeability transition pore. isolated mouse mitochondria, Ca2+ swelling absorbance, 30 min. inhibition, % at 10 µM. 360,000 tested, 1.4% active;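 active = inhibition of 50% or more, scaled per plate between neutral and stimulator controls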;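 also: 0% = DMSO wells given calcium and 100% = 1 mM EGTA wells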
CRFBP-R2 block: CRF-BP/CRF-R2 complex antagonism | inhibition, % at 11.8 µM | HEK293 CRF-R2/CRF-BP, CRF-induced calcium fluorescence | AID 588475 | 350,000 tested, 0.59% active;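 active = inhibition of the ligand-induced calcium signal above about 50% at the single tested concentration, limit read from the data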
ANO1 activ: activators or potentiators of mouse TMEM16A chloride channel. Q8BHY3. HEK293 TMEM16A/YFP-H148Q/I152L, iodide quench fluorescence; hits give low values. B-score at 10 µM. 340,000 tested, 0.3% active. AID 623877;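 active = fluorescence-ratio B-score plate-corrected deviation score at least 3 library SD below zero, with starting fluorescence score within 5 deviations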;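 also: channel opened by trigger with iodide after compound preincubation; score built on the fluorescence ratio of max minus min over baseline; more negative score means more quench and so TMEM16A activation or potentiation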
CRFR2-BP ag: CRF-BP/CRF-R2 complex agonism; 350,000 tested, 0.46% active; activation, % at 13.2 µM; HEK293 CRF-R2/CRF-BP, calcium dye fluorescence (FLIPR); percent of saturating CRF peptide response;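 active = activation of at least 50%, plus an integration ratio under a set limit after plate pattern correction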;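 also: plate controls were neutral control wells without compound for no effect and CRF at EC100 for full effect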
GRIN3A LBD mod: NR3A (human) ligand-binding domain modulation. AID 1259313. NR3A LBD differential scanning fluorimetry, Tm shift; 0% = protein alone, 100% = glycine-bound protein. 340,000 tested, 2.5% active. Tm shift relative to glycine control, % at 25 µM;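 active = melting temperature shift of at least 10% of the positive control shift, at one fixed dose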
* = called active by the depositor; i = inactive; . = no result shown. Rows were chosen to be rich in hits. Some 5.1% of all compounds tested hit in one or more screens of this group.

SMILES	TMEM16A inh	MPTP inh	CRFBP-R2 block	ANO1 activ	CRFR2-BP ag	GRIN3A LBD mod
COc1ccc(CCNC(=O)COc2ccc(S(=O)(=O)NC3CCCCC3)cc2Cl)cc1	100*	1	-46	i	3	-28
CC(C)NC(=O)N(C)C[C@H]1OCCCC[C@H](C)Oc2ccc(NS(=O)(=O)c3ccccc3)cc2C(=O)N([C@H](C)CO)C[C@H]1C	.	3	5	.	1	.
O=S(=O)(c1cc(C(F)(F)F)ccc1Cl)N1CCCCCC1	i	0	23	i	-1	-1
CC1(C)CC(=O)C2=C(C1)NC1=C(C(=O)c3ccccc31)C2c1ccccc1 (configuration not stated)	i	34	-17	i	0	-7
S=c1[nH]nc(-c2cc(-c3ccccc3)n[nH]2)n1/N=C/c1ccc(Cl)c(Cl)c1	i	4	13	i	-2	24*
CCOc1ccc(C=NNc2ccc(S(=O)(=O)Nc3ccccc3C(=O)O)cc2[N+](=O)[O-])cc1	.	38	10	i	-1	5
O=C(NC(=S)Nc1cccc(O)c1)C12CC3CC(CC(C3)C1)C2	.	1	-17	.	-1	.
O=C1NC[C@H](CCCCN2C[C@H](Cc3ccccc3)N(CCc3ccccc3)C(=O)C2=O)N(CC2CCCCC2)C1=O	.	-2	.	.	.	.
CN(C)S(=O)(=O)c1cc(NC(=O)COC(=O)Cc2ccc(Br)cc2)ccc1Cl	i	8	-9	i	5	15*
COc1cccc(-n2nc(C#N)c(Cl)cc2=O)c1	.	0	74*	i	-3	-1
O=C(O)C(c1ccccc1)C1(O)CCCC1 (configuration not stated)	i	1	97*	i	1	3
CCOC(=O)/C=c1/s/c(=C/c2ccc3cc(OC)ccc3c2)c(=O)n1CC(=O)NCC1CCCO1 (configuration not stated)	.	0	-45	i	79*	1
C[C@]1(O)CC(=O)C=C[C@H]1Nc1ccccc1	.	0	14	.	0	-1
C[C@@H]1CN[C@H](CCO)/C1=C\c1ccccc1	.	0	6	.	-3	0
O=C(CCc1ccccc1)Nc1c(F)cccc1F	i	0	52*	i	-2	-2
Cc1cc(=O)[nH]c(NN=C2CCCCC2C)n1 (configuration not stated)	.	0	-4	.	3	-2
COc1ccc(CC(=O)Nc2c3c(nn2C(C)(C)C)CS(=O)(=O)C3)cc1	i	1	1	i	0	14*
CC(C)(C)c1ccc(S(=O)(=O)N2CCc3nc4ccccc4c(C(=O)O)c3C2)cc1	i	0	-5	i	0	1
Cc1cc(C)c(S(=O)(=O)Nc2cccc(S(=O)(=O)NC3=NCCC3)c2)c(C)c1	i	1	2	i	0	-1
Cc1noc(C)c1COC(=O)c1cccc(S(=O)(=O)N2CCOCC2)c1	i	0	3	i	0	-1
Cc1ccc(S(=O)(=O)c2nnn3c2nc(N2CCCCC2)c2ccccc23)cc1	i	5	51*	i	2	3
O=C(/C=C/c1ccco1)Nc1ccc2c(c1)OCO2	i	4	1	i	-1	-1
CCN(CC(=O)Nc1c(F)cccc1F)C(=O)c1n[nH]c2ccccc12	i	0	2	i	1	0
CC12CCC(C(=O)NCc3ccc(Cl)cc3)(OC1=O)C2(C)C (configuration not stated)	i	2	-27	i	-3	11*
Cc1ccc(C)c(NC(=O)CN(C)C(=O)C2CCN(C(=O)Nc3ccccc3)CC2)c1	i	-1	13	i	-1	0
SMILES	TMEM16A inh	MPTP inh	CRFBP-R2 block	ANO1 activ	CRFR2-BP ag	GRIN3A LBD mod
S=c1nc2[nH]c3ccccc3c2n[nH]1	.	-1	-4	i	-2	20*
O=S(=O)(Nc1cc(S(=O)(=O)N2CCOCC2)ccc1O)c1ccc2c(c1)OCCCO2	.	-2	-3	-22*	-1	0
CCN1C(=O)[C@@H]2[C@@H](c3ccc(-c4cc(C(C)=O)cs4)cc3)N3CCC[C@@]3(C(=O)OC)[C@@H]2C1=O	.	1	1	i	-3	0
O=c1[nH]cc(S(=O)(=O)N2CCN(c3ccccc3F)CC2)c(=O)[nH]1	.	1	-20	.	0	.
N/C(=N\OC(=O)Nc1ccccc1)c1cccc(C(F)(F)F)c1	i	-1	8	i	0	6
CN(Cc1ccccc1)C(=O)c1csc([C@@H]2O[C@H](CO)[C@@H](O)[C@H]2O)n1	.	-1	.	.	.	.
Cc1ccc(Cl)cc1N1CCN(C(=O)Cc2c(C(=O)O)[nH]c3ccc(Cl)cc23)CC1	i	-1	62*	i	6	4
COc1cc(/C=N/NC(=O)CCC(=O)Nc2ccc(Br)cc2)ccc1O	i	0	1	i	1	-5
COc1ccc(/C=C2/CCc3ccccc3C2=O)cc1OC	i	3	2	i	-1	10*
O=C(N/N=C/c1c[nH]c2ccccc12)c1cc(-c2ccccc2)n[nH]1	i	1	-4	i	0	31*
CCOC(=O)c1c(C)oc2ccc(OCc3cc(C(=O)OC)oc3C)cc12	i	-1	10	i	3	3
Oc1ccccc1C1Nc2cccc3cccc(c23)N1	i	3	10	i	-1	11*
COc1ccc(CCNC(=O)c2cccc(S(=O)(=O)N3CCCCC3)c2)cc1	i	0	-3	i	2	-1
O=[N+]([O-])/C(C(Cl)=C(Cl)Cl)=C(/Sc1ccccc1)N1CCCCC1	i	2	-1	i	0	1
N#Cc1cc(-c2ccc(Cl)cc2)cnc1Sc1ccc(F)cc1	i	7	-22	i	12	13*
Cc1cc(NC(=O)COC(=O)C2CCN(S(=O)(=O)c3cccc(Cl)c3Cl)CC2)no1	100*	-7	18	i	2	-15
COc1ccccc1/C=N/n1c(N)c(S(=O)(=O)c2cccs2)c2nc3ccccc3nc21	i	4	5	i	0	2
O=C(NCc1cccnc1)c1cn(CCc2ccccc2)nn1	25*	12	-10	i	1	2
COc1ccc2oc(-c3ccc(NC(=O)c4ccc(N5CCOCC5)c([N+](=O)[O-])c4)cc3)nc2c1	i	24	-33	i	1	37*
CC(C)NS(=O)(=O)c1ccc(NC(=S)NC(=O)c2cccc([N+](=O)[O-])c2)cc1	i	2	-18	i	0	13*
CC#CCCC(=O)N1C=Cc2ccccc2C1C#N (configuration not stated)	i	-1	56*	i	-1	1
O=C(COc1cccc2ccccc12)Nc1cc(Cl)ccc1C(=O)O	100*	5	9	i	6	8
CCN(CC)CCNC(=O)CCc1nnc2ccc(N3CCC(C)CC3)nn12	i	0	6	i	0	0
COc1ccc(S(=O)(=O)N2CCC(C(N)=O)CC2)cc1C(=O)N1CCCCCC1	i	-1	1	i	-1	4

Assay outcomes deposited in PubChem by several laboratories.
